From PubChem BioAssay
Active and inactive are the calls of the source.

assay: plasmodial surface anion channel blockers, osmotic lysis – cell-based, P. falciparum Indochina, OD700, 1 h, primary screen (AID 1154); settings: P. falciparum Indochina infected RBC osmotic lysis, higher = more signal, called active from +8 up or from −8 down

For `OCCCC1=CC(c2ccc(CN3CCCC3)cc2)N(Cc2sc3ccccc3c2Cl)CC1` (configuration not stated), which z-score is on record?
The z-score was 7.15 (inactive).

For `CC(C)C(CO)N1C(=O)[C@@H]2C3C(=O)OCCC/C=C\[C@H]3OC23C=CCN(C(C)(C)C)C(=O)[C@@H]13` (some centres not stated), which z-score is on record?
The z-score was 0.502 (inactive).

For `O=c1n(-c2ccccc2)c(=O)n2n1CC(COc1ccccc1)=C([C@H](O)CCc1ccccc1)[C@@H]2CO`, which z-score is on record?
Its z-score is 16.8 (active).

Which z-score does the source give for `CC(C)C(=C=CC[C@H](O)c1cccc(OCCO)c1)C[C@H](O)c1cc(Cl)cc(Cl)c1O` here?
Its z-score is 14.5 (active).

Which z-score does the source give for `CC(C)(C)OC(=O)CC[C@]1(C(=O)NCC(O)CO)N=C(c2ccc(OCCCO)cc2)O[C@H]1c1ccccc1` (some centres not stated) here?
Its z-score is 19.9 (active).

Which z-score does the source give for `COC(=O)[C@@]1(Cc2ccccc2)[C@H]2c3cc(C(=O)N(C)C)n(CCc4ccc(O)c(OC)c4)c3C[C@H]2CN1C(=O)c1ccccc1` here?
The z-score was 0.318 (inactive).

Which z-score does the source give for `C=CCNC(=O)[C@@H]1[C@H]2C(=O)O[C@H](c3ccccc3)[C@H](c3ccccc3)N2[C@H](c2ccc(O)cc2)[C@@]12C(=O)N(C(=O)OCCOC)c1ccc(C#CC3(O)CCCCCC3)cc12` here?
Its z-score is 0.776 (inactive).

With `CCCC[C@@H]1C[C@H]1[C@@H](NC(=O)c1cccs1)c1ccc(C(F)(F)F)cc1` as the compound, how does the z-score read?
The z-score was 1.5 (inactive).

With `COCCOC(=O)N1C(=O)[C@@]2(c3cc(C#Cc4ccc(OC)cc4)ccc31)[C@H](c1ccccc1OCCO)N1[C@H](c3ccccc3)[C@H](c3ccccc3)OC(=O)[C@H]1[C@@H]2C(=O)N1CCCCCCC1` as the compound, how does the z-score read?
Its z-score is 0.999 (inactive).

Which z-score does the source give for `Cc1ccccc1C(O)C1C=CC2C(=O)N(C)C(=O)C2N1N(c1ccccc1)c1ccccc1` (configuration not stated) here?
Its z-score is 3.21 (inactive).

Which z-score does the source give for `Cc1ccc(S[C@]2(C(=O)NCC(F)(F)F)CC(=O)N(Cc3ccccc3C(F)(F)F)[C@@H]2c2ccc(CO)cc2I)cc1` here?
The z-score was 3.79 (inactive).

With `CC(C)N1C(=O)C[C@@](C(=O)NCCCN(C)C)(c2ccc([N+](=O)[O-])cc2)[C@H]1c1ccc(CO)cc1` as the compound, how does the z-score read?
The z-score was 3.55 (inactive).

With `CCOc1cc(C(O)C2C=CC3C(=O)N(c4ccccc4)C(=O)C3N2Nc2ccc(C#N)cc2)ccc1O` (configuration not stated) as the compound, how does the z-score read?
The z-score was 16.3 (active).

With `CN(C)C(=O)[C@@]1(Cc2ccccc2CN=[N+]=[N-])N=C(c2ccc(OCCCO)cc2)O[C@H]1c1ccccc1CN=[N+]=[N-]` as the compound, how does the z-score read?
Its z-score is 10.9 (active).

For `C=CC[C@]1(C(=O)O)COC(c2ccc(OCCCO)cc2)=N1`, which z-score is on record?
The z-score was 2.23 (inactive).

For `C=CCC(OC(C)=O)[C@@H]1[C@@H](N(Cc2cccc3ccccc23)C(=O)Cc2ccc(OC)cc2)c2cc(OCCCO)ccc2N1C(=O)c1ccc2ccccc2n1` (some centres not stated), which z-score is on record?
The z-score was 2.1 (inactive).

Which z-score does the source give for `CCOC(=O)C[C@H]1[C@H](OC(=O)Cc2ccc3c(c2)OCO3)[C@@H](NC(=O)CC(C)C)c2cc(OCCCO)ccc2N1C(=O)Cc1ccc(OC)cc1` here?
Its z-score is 6.25 (inactive).

Which z-score does the source give for `[N-]=[N+]=NCc1ccccc1C[C@@]1(C(=O)NCc2ccccc2)N=C(c2ccc(OCCCO)cc2)O[C@@H]1c1ccccc1N=[N+]=[N-]` here?
The z-score was 32.6 (active).

For `O=C1C2C=CC(C(O)c3ccc(F)cc3)N(n3cnnc3)C2C(=O)N1Cc1ccccc1` (configuration not stated), which z-score is on record?
Its z-score is 0.138 (inactive).

With `NC(=O)NCC#Cc1ccc2c(c1)[C@]1(C(=O)N2)[C@H](C(=O)NC[C@H](O)c2ccccc2)[C@H]2C(=O)O[C@H](c3ccccc3)[C@H](c3ccccc3)N2[C@@H]1c1ccc(OCCO)cc1` as the compound, how does the z-score read?
The z-score was 4.47 (inactive).

Which z-score does the source give for `O=C1O[C@H](c2ccccc2)[C@H](c2ccccc2)N2[C@H]1[C@@H](C(=O)N1CCN(c3ncccn3)CC1)[C@]1(C(=O)Nc3ccc(C#CC4(O)CCCCCC4)cc31)[C@H]2c1ccc(OCCO)cc1` here?
Its z-score is 8.14 (active).

With `CCOc1cc(C(O)C2C=CC3C(=O)N(C)C(=O)C3N2Nc2ccccc2)ccc1O` (configuration not stated) as the compound, how does the z-score read?
The z-score was 0.453 (inactive).

With `CN(C)CCCNC(=O)[C@@H]1c2ccccc2C(=O)N(Cc2ccccc2Cl)[C@H]1c1ccc(CO)cc1` as the compound, how does the z-score read?
Its z-score is 3.77 (inactive).

With `[N-]=[N+]=NCc1ccccc1[C@H]1OC(c2ccc(OCCCO)cc2)=N[C@@]1(CCS(=O)(=O)c1ccccc1)C(=O)N1CCCCC1` as the compound, how does the z-score read?
The z-score was 25.6 (active).

For `O=C1NC(=O)C2C1C=CC(C(O)c1ccco1)N2Nc1ccccn1` (configuration not stated), which z-score is on record?
Its z-score is -0.379 (inactive).

With `CCCCC(O)C1C=CC2C(=O)N(c3ccccc3)C(=O)C2N1Nc1ccc(C(C)C)cc1` (configuration not stated) as the compound, how does the z-score read?
The z-score was 2.81 (inactive).

Which z-score does the source give for `C=CC[C@@]1(C(=O)N2CCOCC2)N=C(c2ccc(OCCCO)cc2)O[C@@H]1c1ccccc1CN=[N+]=[N-]` here?
Its z-score is 21.5 (active).
